Screens deposited in PubChem by National Center for Advancing Translational Sciences (NCATS).
Abeta rescue: A-beta toxicity reversal in yeast; yeast expressing A-beta42, growth rescue, OD600, 48 h; response scale: 0% DMSO, 100% iron-clioquinol control; Potency, µM (titrated, usually from 46.1 µM), most hits filed as activators; 410,000 compounds, 0.063% hits; also: nearly all actives have a fitted effect of over 55% in size
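Yeast growth medium received pinned compounds, then yeast cells expressing toxic A-beta were added; plates incubated at 30 C for 48 hr. Growth read as absorbance at 600 nm, normalized to DMSO and equimolar FeCl3 plus clioquinol controls.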
aSyn rescue: alpha-synuclein toxicity inhibition in yeast | Yeast expressing alpha-synuclein, growth rescue, BacTiter-Glo, 24 h | Potency, µM (titrated, usually from 46.1 µM), without a hit: top-dose growth rescue (activation), most hits filed as activators | 370,000 compounds, 0.14% hits | AID 652106; also: % of control where 0% means no effect; nearly all actives have a fitted effect of over 65% in size
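Screening used galactose-induced yeast with toxic alpha-synuclein levels, exposed to compound for 24 hr at 30 deg C. Cell growth, read with BacTiter-Glo luminescence, gave the measured signal.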
FUS suppressor: FUS proteinopathy suppression in yeast; AID 1347120; S. cerevisiae FUS-expressing, growth rescue, OD600, 24 h; 390,000 compounds, 0.24% hits; Potency, µM (top dose mostly 76.6 µM), actives largely listed as activators;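 also: plate controls were DMSO vehicle for no effect and reference control for full effect; nearly all actives have a fitted effect of over 55% in size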
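Compound concentration series was pinned onto galactose-induced FUS-expressing yeast seeded at OD 0.005. Plates sat 24hr at 30C; absorbance at 600 nm gave growth. DMSO served as background control.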
TDP-43 yeast inh: TDP-43 toxicity inhibition in yeast | TDP-43 expressing yeast growth rescue, BacTiter-Glo, 24 h | 410,000 compounds, 1.8% hits | AID 652104 | Potency, µM (doses to about 46.1 µM), without a hit: at the highest dose growth rescue (activation), most hits filed as activators; also: % of control where 0% means no effect; nearly all actives have a fitted effect of over 50% in size
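Yeast expressing TDP-43 (pregrown in raffinose, seeded at OD600=0.02 in galactose medium) exposed to compounds 24 hr at 30 deg C. Growth read by BacTiter-Glo luminescence; rescue of toxicity appears as increased signal.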
The depositor's hits bear a star; i = inactive; ? = inconclusive; . = no result shown; [ ] = another dose, or the depositor's remark. This is a sample that favours compounds with a hit; in the whole collection about 2.1% have one here. Calls follow the shape of the dose curve; as a rule, active = well fitted curve in the direction sought with a large enough effect; inconclusive = small, poorly fitted or top-dose-only effect, or another doubt; inactive = no such curve, though single readings can be large; an effect the other way counts as inactive or inconclusive. Potency is read from the fitted curve at half-maximal effect.

SMILES	Abeta rescue	aSyn rescue	FUS suppressor	TDP-43 yeast inh
O=C1C=C(c2ccc(-c3ccccc3)c(F)c2)C[C@@H](c2ccc(F)cc2)C1	i	1%	i	12%
N#Cc1ccccc1OCC(=O)N1CCN(c2ccccc2F)CC1	i	.	i	22µM*
Cc1ccccc1Cn1cnc2ccccc2c1=O	i	5%	i	?
COc1ccc(/C=C/c2nnc(NC(=O)COc3ccc(Cl)cc3)s2)cc1	.	11%	.	.
CCc1ccccc1NC(=O)N1CCOc2ccccc21	i	.	i	?
COc1ccc(C2=C(c3ccc([N+](=O)[O-])cc3)C(=O)OC2)cc1	i	-5%	i	-8%
CCc1cccc(N2C(=O)CSC23C(=O)N(Cc2ccccc2F)c2ccccc23)c1 (stereo not drawn)	i	1%	i	?
C=C1CCC[C@]2(C)C[C@H]3OC(=O)C(CN4CCCCC4CO)[C@H]3CC12 (stereo partly drawn)	i	-15%	i	13µM*
COc1cc(OC)c(NC(=O)C(C)n2nc(-c3ccc(C)c(C)c3)ccc2=O)cc1Cl (stereo not drawn)	i	.	?	13µM*
CCN(CC)S(=O)(=O)c1ccc(N2CCOCC2)c(NC(=O)c2ccc(C#N)cc2)c1	i	2%	28µM*	1%
CC(O)(c1cccc(F)c1)c1nc(-c2cccc(C(F)(F)F)c2)cs1 (stereo not drawn)	i	-44%	i	-94%
Clc1cccc(Cc2c(-c3cccc(Br)c3)nc3c4ccccc4ccn23)c1	i	-3%	i	20%
NC(=S)N=Nc1ccc(O)cc1	i	-15%	.	13µM*
CCSc1nc(-c2ccc(OC)cc2)nc2c1Cc1c(CO)cnc(C)c1O2	i	.	i	4%
O=C(CN1C(=O)CC(c2ccco2)Sc2ccccc21)Nc1ccc(OC(F)(F)F)cc1 (stereo not drawn)	i	0%	i	11%
CC(=O)Oc1ccc2nc(/C=C/c3ccc(C=O)cc3)oc(=O)c2c1	i	-11%	i	-7%
O=C(CCS(=O)(=O)c1nc(-c2cccs2)cc(C(F)(F)F)n1)Nc1ccc(Br)cc1	i	.	i	?
Cc1cc(C)c2c(n1)SCCN2C(=O)Nc1ccc(C(=O)Nc2cc(Cl)ccc2C)cc1	i	.	i	3%
Cc1ccc(-c2csc(=Nc3ccc(F)cc3)n2Cc2ccc3c(c2)OCO3)cc1C	i	.	i	-17%
Cc1ccc(S(=O)(=O)N2CCN(c3nc(-c4cccs4)nc4ccccc34)CC2)c(C)c1	.	-9%	.	.
Cc1noc2ncnc(Sc3ccc(Cl)cc3)c12	i	-4%	i	6.3µM*
O=[N+]([O-])c1ccc(-c2nc(Cl)c3c(n2)CCCC3)o1	i	-6%	i	7.1µM*
Cc1ccc(C)c(S(=O)(=O)N(C(=O)c2ccncc2)c2ccc(OC(=O)c3ccncc3)cc2)c1	i	?	i	3%
CC(=O)c1cc2c(cc1NC(=O)CSc1nc3ccc(C)cc3[nH]1)OCO2	i	8%	i	13µM*
Cc1ccccc1Oc1ncnc2sccc12	i	-16%	i	11µM*
SMILES	Abeta rescue	aSyn rescue	FUS suppressor	TDP-43 yeast inh
S=C(c1cccs1)N1CCN(c2ccccc2)CC1	i	9%	.	18µM*
Cc1cc(O)c2c(-c3ccccc3)cc(=O)oc2c1	i	-18%	i	?
Cc1ccc2c(c1)-c1c(cnn1CC(=O)N1CCN(c3ccccc3F)CC1)CO2	i	.	i	20µM*
Cc1ccc(C(C)C)cc1OCC(=O)N/N=C/c1ccc2c(c1)OCCO2	i	0%	i	13µM*
COc1ccc2c(c1)CCc1sc(NC(=O)c3ccco3)nc1-2	i	-7%	i	20µM*
Cc1cccc(NC(=O)COc2ccc(-c3nn(C)c(=O)c4ccccc34)cc2)c1	i	4%	?	35µM*
Cc1cccc(C(C)C)c1NC(=O)c1ccc2c(c1)CCN2S(C)(=O)=O	i	.	i	-13%
CCCc1nc(SC)ncc1C(=O)N1CCN(c2ccc(Cl)cc2)CC1	i	.	i	35µM*
COc1ccc(N2C(N)=C(C#N)C(c3cc(CN4CCOCC4)cs3)C3=C2CCCC3=O)cc1 (stereo not drawn)	i	.	i	19%[9.22 µM]
Cc1ccc2oc(-c3cccc(N)c3)nc2c1	i	-3%	i	13µM*
COC(=O)CNC(c1ccccc1)c1cc(Br)ccc1NC(=O)CCN1CCOCC1 (stereo not drawn)	i	7%	?	?
Cc1oc(-c2ccccc2)nc1C(=O)N1CCN(c2ccc(F)cc2)CC1	i	2%	i	11µM*
Cc1cccc(CSc2cccc3cccnc23)c1	i	2%	i	18µM*
Cc1cc2oc(C(=O)Nc3sc4c(c3C(=O)NCc3ccco3)CCC4)cc(=O)c2cc1C	i	.	i	22%
O=C(CNS(=O)(=O)c1ccccc1)N1CCN(c2ncccn2)CC1	.	.	i	.
Cc1cc(C)cc(N2C(=O)CC(Sc3ccccc3C(=O)O)C2=O)c1 (stereo not drawn)	i	-75%	i	22µM*
COc1ccc(C2CC(=O)c3cnc(NC(=O)c4ccccc4OC)nc3C2)c(OC)c1 (stereo not drawn)	i	14%	i	18µM*
COc1cnn(C(C)(C)C)c(=O)c1Cl	i	0%	i	-16%
O=C(c1ccc(-c2ccc(Cl)cc2Cl)o1)N1CCOCC1	i	5%	i	18µM*
CC(SCc1ccccc1)C(=O)Nc1ccccc1-c1ccccc1 (stereo not drawn)	i	-1%	18µM*	-25%
N#Cc1c(N)[nH]c2ccc(Sc3ccccc3)cc12	i	-29%	.	22µM*
O=C(COc1ccccc1)Nc1nnc(-c2ccc3c(c2)CCCC3)o1	?	10µM*	i	11µM*
Cc1cccc(Cn2c(-c3ccccc3)nc3ccccc32)c1	i	.	i	14µM*
O=C(O)c1ccccc1C(=O)OC1CCCC2CCCC21 (stereo not drawn)	i	18%	.	22µM*
